Records with an inconclusive call do not appear. Calls of active or inactive are those of the source. Calls come from the whole dose curve; as a rule, active = well fitted inhibition curve with a large enough effect; inconclusive = small, poorly fitted or top-dose-only effect; inactive = flat fitted curve, though single readings scatter.
These molecules were tested against Luciferin 4-monooxygenase (Photinus pyralis) (UniProt P08659) (assay: FLuc inhibitory activity for the follow-up compounds in a biochemical assay with Km concentrations of substrate and 500microM CoASH). Conditions: purified FLuc, Km substrates + 500 uM CoASH, luminescence; series mostly up to 57.5 µM.
Text: NCGC Assay Overview: Firefly (Photinus pyralis) luciferase is one of the most commonly used transcriptional reporters. It is considered one of the more dynamically responsive reporters - that is, responsive to changes in reporter transcription - as it requires no post-translational modifications and is enzymatically active directly after protein synthesis (Wood, 1998). With no endogenous expression in mammalian cells and without the requirement of external excitation, it offers very little background signal, thus generally providing excellent signal to background for most assays. Previous profiling work to determine the prevalence of compounds that affect FLuc enzymatic activity (PubChem AID 411) identified that ~3% of the MLSMR library (then at ~72K) inhibited FLuc. […] Of the compounds identified in this profile that inhibited FLuc, 151 compounds were selected for further analysis, in an effort to better understand their mode of inhibiting FLuc. The assay described here was to determine the activity of the compounds in an FLuc assay that contained KM concentrations of substrates and 500uM CoASH.
NCGC Assay Protocol Summary: Reagents: 50mM Tris acetate, pH 7.5; 10mM Mg acetate; 10uM D-luciferin (Sigma #L9504); 10uM ATP; 0.01% Tween-20; 0.05% BSA; 10nM P. pyralis luciferase (Sigma #L9506); 500 uM CoASH Control compounds used were two known firefly luciferase inhibitors (3-(5-(3-chlorophenyl)-1,2,4-oxadiazol-3-yl)benzoic acid and 5-(2-fluorophenyl)-3-phenyl-1,2,4-oxadiazole), and DMSO. Three microliters containing firefly luciferase substrates in buffer (final concentrations: 50mM Tris acetate, pH 7.5, 10mM Mg acetate, 0.01% Tween-20, 0.05% BSA, 10uM D-luciferin, 10uM ATP, and 500 uM CoASH) are dispensed into each well of a Greiner white, solid-bottom 1536-well format plate using a flying reagent dispenser (FRD). These assay plates were then treated with 23nL of compound or DMSO using a Kalypsys pin tool, which allows for delivery of a 12-point intraplate titration of each compound to the assay plate (quantitative HTS), with a final compound concentrations ranging from approximately ~60uM to 0.3nM. One microliter of firefly luciferase in 500mM Tris-acetate buffer was then delivered by FRD to each well for a final enzyme concentration of 10nM. Luciferase activity was then measured using a ViewLux CCD imager (PerkinElmer), with an average exposure time of 2-30 seconds (2X binning, medium/high gain).

Sequence of Luciferin 4-monooxygenase (Photinus pyralis) (P08659 whole entry, looked up): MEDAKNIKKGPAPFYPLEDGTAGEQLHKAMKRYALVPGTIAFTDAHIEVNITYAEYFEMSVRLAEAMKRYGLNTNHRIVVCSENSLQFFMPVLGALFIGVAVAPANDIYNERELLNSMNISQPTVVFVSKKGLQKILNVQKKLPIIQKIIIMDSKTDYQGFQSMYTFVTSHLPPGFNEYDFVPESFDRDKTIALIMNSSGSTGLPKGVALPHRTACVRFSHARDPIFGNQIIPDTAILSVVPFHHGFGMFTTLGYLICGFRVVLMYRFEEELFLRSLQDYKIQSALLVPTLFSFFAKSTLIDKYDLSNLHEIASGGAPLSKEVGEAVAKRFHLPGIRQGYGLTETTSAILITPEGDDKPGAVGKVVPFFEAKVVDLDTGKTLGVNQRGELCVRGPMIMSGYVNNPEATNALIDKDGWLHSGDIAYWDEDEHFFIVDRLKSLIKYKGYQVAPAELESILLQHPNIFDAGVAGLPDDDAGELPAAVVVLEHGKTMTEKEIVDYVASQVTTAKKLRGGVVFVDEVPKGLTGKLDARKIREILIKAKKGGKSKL

| SMILES | Potency |
| --- | --- |
| Cn1c(N/N=C/c2cc3ccccc3nc2Cl)nc2ccccc21 | 0.0231 µM (active) |
| O=C(Nc1ccccc1C(=O)O)c1ccc(NC(=O)C2CCCO2)cc1 (stereo not given) | 5.8 µM (active) |
| CC(=O)Nc1cccc(C(=O)Nc2ccccc2C(=O)O)c1 | 20.6 µM (active) |
| COc1ccc(-c2cccc(C(=O)Nc3cccc(C(=O)O)c3)c2)cc1 | 13 µM (active) |
| Nc1ccccc1-c1nc2ccccc2s1 | 3.26 µM (active) |
| O=C(O)c1cccc(NC(=O)c2ccccc2NC(=O)c2ccccc2F)c1 | 18.3 µM (active) |
| Cc1ccc(C(=O)Nc2ccccc2C(=O)O)cc1S(=O)(=O)N1CCCCCC1 | 0.919 µM (active) |
| COc1ccc2nc(NC(=O)c3ccco3)sc2c1 | 0.291 µM (active) |
| COc1ccc2nc(NC(=O)c3ccc4ncsc4c3)sc2c1 | 0.651 µM (active) |
| O=C(O)c1cccc(NC(=O)c2ccc(Cl)c(S(=O)(=O)N3CCCCCC3)c2)c1 | 2.91 µM (active) |
| O=C(Cc1ccccc1)Nc1ccc(C(=O)Nc2ccccc2C(=O)O)cc1 | 9.19 µM (active) |
| COc1ccc(C(=O)Nc2nc3ccc(OC)cc3s2)cc1 | 0.58 µM (active) |
| COc1cccc(-c2nc3ccccc3s2)c1 | 0.517 µM (active) |
| O=C(Nc1ccccc1C(=O)Nc1ccccc1C(=O)O)c1ccccc1 | 10.3 µM (active) |
| O=C(Nc1ccccc1C(=O)O)c1ccc(NC(=O)C2CCCCC2)cc1 | 5.17 µM (active) |
| CCOc1ccc(C(=O)Nc2ccccc2C(=O)O)cc1 | 0.41 µM (active) |
| O=C(Nc1c(Cl)cc(Cl)cc1-c1nc2ccccc2s1)c1ccc(Br)o1 | inactive |
| O=C(Nc1ccccc1C(=O)O)c1cccc(NC(=O)c2ccccc2Br)c1 | 14.6 µM (active) |
| Cc1c(NC(=O)c2cccs2)cccc1-c1nc2ccccc2s1 | 3.26 µM (active) |
| O=C(O)c1ccc(NC(=O)c2cccc(NC(=O)c3cccs3)c2)cc1 | 5.8 µM (active) |

| SMILES | Potency |
| --- | --- |
| CCOc1ccc2nc(NC(=O)c3ccoc3C)sc2c1 | 0.183 µM (active) |
| O=C(Nc1ccccc1C(=O)O)c1cccc(NC(=O)c2ccco2)c1 | 6.51 µM (active) |
| Nc1ccc2nc(-c3ccccc3)sc2c1 | 0.058 µM (active) |
| Cc1ccc2sc(-c3ccc(NC(=O)c4cc(-n5cnnc5)ccc4Cl)cc3)nc2c1 | 1.63 µM (active) |
| Cc1ccc(C(=O)O/N=C(\N)c2ccccn2)c(Cl)c1 | 0.0046 µM (active) |
| CN(C)c1cccc(C(=O)Nc2ccc(-c3nc4ccccc4s3)cc2)c1 | 1.46 µM (active) |
| Cc1cccc(NS(=O)(=O)c2cccc(C(=O)Nc3cccc(C(=O)O)c3)c2)c1 | inactive |
| CCc1noc(C)c1C(=O)Nc1nc2ccc(OC)cc2s1 | 13 µM (active) |
| CCOc1ccc2nc(NC(=O)c3ccccc3)sc2c1 | 0.206 µM (active) |
| O=C(O)c1cccc(NC(=O)c2cccc(NC(=O)C3CCCO3)c2)c1 (stereo not given) | 18.3 µM (active) |
| Cc1c(NC(=O)C(C)(C)C)cccc1-c1nc2ccccc2s1 | 1.46 µM (active) |
| COc1ccc(C(=O)Nc2ccccc2-c2nc3ccccc3s2)c(OC)c1 | inactive |
| O=C(Nc1ccccc1C(=O)O)c1cc(S(=O)(=O)Nc2ccccc2)ccc1Cl | inactive |
| CC(=O)Oc1ccc(C(=O)Nc2ccccc2C(=O)Nc2ccc(C(=O)O)cc2)cc1 | 1.46 µM (active) |
| COc1ccc(-c2nc3ccccc3s2)cc1O | 0.0326 µM (active) |
| Cc1cccc(C(=O)Nc2ccccc2C(=O)Nc2ccc(C(=O)O)cc2)c1 | 5.8 µM (active) |
| COc1ccc2nc(NC(=O)Cc3cccs3)sc2c1 | 5.8 µM (active) |
| COc1ccc(C(=O)Nc2ccccc2C(=O)Nc2ccccc2C(=O)O)cc1 | 0.116 µM (active) |
| CN(C)S(=O)(=O)c1ccc(C(=O)Nc2ccccc2C(=O)O)cc1 | 9.19 µM (active) |
| Cc1ccc2nc(-c3ccc(N)cc3)sc2c1 | 0.0326 µM (active) |

— PubChem BioAssay AID602358 (National Center for Advancing Translational Sciences (NCATS), 2012)
